Compound activity as filed in PubChem BioAssay.
PLK1 PBD inh = inhibitors of human PLK1 polo-box domain binding | P53350 | Plk1 PBD binding of FITC phosphopeptide, fluorescence polarization | Potency, µM, for inactives: max response, negative = inhibition, usual class: inhibitors | 360,000 compounds, 2.8% hits | AID 720504; also: series mostly up to about 57 µM; nearly all actives have a fitted effect of over 65% in size
DT40 TDP1 no CPT = qHTS for Inhibitors of human tyrosyl-DNA phosphodiesterase 1 (TDP1): qHTS in cells in absence of CPT. DT40 Tdp1-/- hTDP1 cells, no CPT, ATP luminescence, 48 h. Potency, µM (highest dose often 46.2 µM), for the others: top-dose activity change, negative = growth inhibition, actives largely listed as inhibitors. 420,000 compounds, 15% hits. AID 686978, 2013; also: nearly all actives have a fitted effect of over 55% in size
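Chicken DT40 Tdp1-/- cells complemented with human TDP1, screened without camptothecin (DMSO vehicle only), 400 cells/well. Compounds pin-transferred, cells incubated at 37 °C for at least 48 hr. Growth read as ATP-dependent luminescence (CellTiter-Glo, 30 min at RT).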
KAT2A inh = GCN5L2 (KAT2A) acetyltransferase inhibition; 390,000 compounds, 0.21% hits; Potency, µM (titrated, usually from 58.9 µM), without a hit: top-dose activity change, negative = inhibition, hits mostly inhibitors; Q92830; AID 504327; GCN5L2 HAT assay, ThioGlo1 CoA-SH fluorescence
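Titration-based screen in which CoA formation is detected via maleimide probe ThioGlo1 (50uM) turning fluorescent on thiol reaction; substrates H3(1-25) 75uM and acetyl-CoA 70uM, GCN5L2 20nM, 20 min incubation at room temperature.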
DT40 TDP1 CPT = DT40-hTDP1 cell growth loss with CPT; 420,000 compounds, 12% hits; chicken DT40 Tdp1-/-;hTDP1 cells + 20 nM CPT, ATP luminescence, 48 h; Potency, µM (doses to about 46.2 µM), without a hit: top-dose activity change, negative = growth inhibition, most hits filed as inhibitors; also: nearly all actives have a fitted effect of over 55% in size
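Cell growth measured by CellTiter-Glo luminescence after a minimum 48 h, 37 C compound exposure with 20 nM CPT in Tdp1-knockout DT40 cells stably expressing hTDP1, seeded 400/well; qHTS titration format.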
TDP1 block = blocks human tyrosyl-DNA phosphodiesterase 1. Potency, µM (top dose mostly 130 µM), without a hit: at the top dose activity change, negative = inhibition, actives largely listed as inhibitors. recombinant TDP1, AlphaScreen DNA substrate cleavage. 350,000 compounds, 0.28% hits. Q9NUW8; also: nearly all actives have a fitted effect of over 40% in size
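Steps: enzyme plus compound, 15 min RT; add biotin/phosphotyrosine-FITC oligonucleotide (15 nM final), react 5 min; add donor/acceptor beads (10 ug/ml final), 10 min; read AlphaScreen. Tdp1 at 1 nM final.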
VDR inhibitor = blocks the human vitamin D receptor | P11473 | VDR-SRC2-3 peptide fluorescence polarization, 2 h | Potency, µM, without a hit: max response, negative = inhibition, usual class: inhibitors | 400,000 compounds, 0.93% hits
Target sequence (P11473 whole entry, looked up): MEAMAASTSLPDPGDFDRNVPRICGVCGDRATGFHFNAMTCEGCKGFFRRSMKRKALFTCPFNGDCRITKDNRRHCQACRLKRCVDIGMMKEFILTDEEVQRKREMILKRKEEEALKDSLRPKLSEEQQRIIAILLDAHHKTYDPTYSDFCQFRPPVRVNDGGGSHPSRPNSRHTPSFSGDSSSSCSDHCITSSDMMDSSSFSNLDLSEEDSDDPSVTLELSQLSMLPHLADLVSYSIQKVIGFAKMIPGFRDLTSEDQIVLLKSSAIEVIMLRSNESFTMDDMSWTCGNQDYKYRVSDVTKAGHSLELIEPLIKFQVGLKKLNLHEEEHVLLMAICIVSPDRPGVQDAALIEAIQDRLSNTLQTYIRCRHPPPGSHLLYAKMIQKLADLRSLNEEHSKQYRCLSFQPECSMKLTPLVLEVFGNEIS
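Fluorescence polarization assay of small-molecule disruption of VDR binding to coregulator peptide SRC2-3. Compounds and controls pin-transferred, then read after 2 h incubation at ambient room temperature.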
Active calls of the source: *; ? = inconclusive; . = not tested or not shown; [ ] = another dose, or the depositor's remark. This is a sample that favours compounds with a hit; in the whole collection about 18% have one here. Calls follow the shape of the dose curve; as a rule, active = well fitted curve in the direction sought with a large enough effect; inconclusive = small, poorly fitted or top-dose-only effect, or another doubt; inactive = no such curve, though single readings can be large; an effect the other way counts as inactive or inconclusive. % is scaled to controls: 0 for no effect and ±100 for the full control effect; potency is read from the fitted curve at half-maximal effect.

SMILES	PLK1 PBD inh	DT40 TDP1 no CPT	KAT2A inh	DT40 TDP1 CPT	TDP1 block	VDR inhibitor
CC1(C)SC(=S)N(/N=C/c2ccc(O)cc2)C1N(O)C(=O)Nc1ccc([N+](=O)[O-])cc1 (stereo unspecified)	-4%	?	-4%	23µM*	9%	-10%
CCC1CC=CC2C1C(=O)N(Cc1ccccc1)C2c1ccoc1 (stereo unspecified)	.	.	.	.	7%	79µM*
Cc1ccc2nc(N3CCN(c4ccc(F)cc4)CC3)c3nnnn3c2c1	.	15µM*	0%	7.3µM*	-6%	2%
CCCCn1c(N)c(N(CC(C)C)C(=O)CCCn2c(=O)oc3ccccc32)c(=O)[nH]c1=O	-3%	-21%	3%	0%	0%	-2%
CCCCCSc1nc2c(cnn2-c2ccc(F)cc2)c(=O)[nH]1	27µM*	23µM*	-1%	?	.	-22%
Cc1ccc(NC2=CC(=O)C(=O)c3ccccc32)c(C)c1	-9%	18µM*	-7%	4.6µM*	0%[56.1 µM]	-18%
CC(C)Cn1c(SCc2cccc(F)c2)nc2ccsc2c1=O	.	29µM*	-4%	15µM*	-7%	8%
Cc1[nH]c2ccccc2c(=O)c1CN1CCCCC1	-8%	-11%	-10%	-13%	2%	-13%
C[C@@H]1CN([C@H](C)CO)C(=O)CCCn2nncc2CO[C@H]1CN(C)Cc1ccccc1C(F)(F)F	-1%	21µM*	.	15µM*	.	.
Cc1cc(N2CCN(C)CC2)nc2ccc(NC(=S)NCc3cccs3)cc12	-5%	?	-5%	?	6%	-7%
O=c1c2oc3ccccc3c2n(Cc2cccc(Cl)c2)c(=O)n1Cc1ccc2c(c1)OCO2	.	?	-5%	-22%	3%	-4%
COCC(=O)n1nc(NCc2ccc(OC)cc2)nc1NCc1ccc(OC)cc1	12µM*	?	0%	?	4%	-28%
CCN1CCN(CCCOc2ccc(Cl)cc2Br)CC1	0%	16µM*	1%	?	5%	3%
CCOc1ccc(N(C)S(=O)(=O)c2ccc3[nH]cc(C(=O)NCC(OC)OC)c(=O)c3c2)cc1	-10%	26µM*	-4%	?	.	-10%
CC(C)c1nnc(NC(=O)c2sc3ccccc3c2Cl)s1	0%	-20%	-14%	-22%	4%	6%
COc1cc(=O)n2c(c1C(=O)NCc1ccco1)CCN(C(=O)c1ccccc1-c1ncc[nH]1)CC2	.	-2%	.	22%	.	.
CCOC(=O)N1CCc2c(sc3c2c(=O)n(Cc2ccccc2)c(=O)n3Cc2cccc(C)c2)C1	-5%	13µM*	-2%	13µM*	4%	?
CC(C)CCNC(=O)c1cnc2sc(N3CCCCC3)nn2c1=O	.	?	1%	?	3%	6%
O=c1cc(-c2ccccc2)[nH]n1-c1ccc([N+](=O)[O-])cc1	21µM*	?	-27%	18µM*	12%	-18%
COc1ccc(N=C2S/C(=C\c3ccc(OC(C)C(=O)O)c(OC)c3)C(=O)N2CCc2c[nH]c3ccccc23)cc1 (stereo unspecified)	?	?	?	?	8%	40µM*
O=C(CSc1nnc(SCc2ccccc2)s1)N/N=C/c1ccc(Cl)cc1Cl	-6%	?	2%	-24%	5%	-18%
C=CC[n+]1ccnc2ccccc21	.	?	.	5µM*	.	.
CCCCCCCCN1C(=O)[C@H](CC(=O)NCc2cccs2)C[C@@]2(C(=O)OC)CC(C)(C)CC=C12	-2%	8.2µM*	.	15µM*	.	.
Cc1ccccc1OCCC(=O)NNC(=O)c1ccccc1F	-9%	-17%	0%	4%	0%	5%
COc1ccccc1-c1nn(-c2ccccc2)cc1C(=O)NCC(c1ccco1)N1CCCC1 (stereo unspecified)	-10%	?	0%	?	3%	4%
SMILES	PLK1 PBD inh	DT40 TDP1 no CPT	KAT2A inh	DT40 TDP1 CPT	TDP1 block	VDR inhibitor
Cc1cccc(NC(=O)CN(CCc2ccccc2)S(C)(=O)=O)c1	8%	-16%	0%	-26%	.	13%
COCc1nc2sc3c(c2c(=O)[nH]1)CCCC3	3%	-5%	0%	-8%	3%	-6%
COc1cccc(CNS(=O)(=O)c2ccc(N3CCCCS3(=O)=O)cc2)c1	.	16µM*	25%	23µM*	1%	11%
CCN(CC)CCCNC(=O)c1ccc2c3n(nc2c1)-c1ccc(Cl)cc1CO3	-9%	16µM*	3%	?	-1%	13%
CC1CCN(c2ccccc2NC(=O)c2ccc(N3CCOCC3)c([N+](=O)[O-])c2)CC1	0%	-6%	-14%	1%	4%	15%
CCOc1ccc(C(=O)Nc2ccc(NC(=O)c3ccccc3)cc2)cc1Br	-8%	10%	-2%	-12%	-2%[12.3 µM]	-13%
Cc1cc(-c2n[nH]c(=S)o2)c(C)n1-c1ccccc1	-16%	-10%	-4%	2%	6%	-7%
CC(=O)Nc1cccc(OCCCOc2ccc([N+](=O)[O-])cc2)c1	3%	3.7µM*	?	13µM*	.	6%
CC(C)c1ccc(CNc2nc(-c3ccco3)nn2S(=O)(=O)c2ccccc2)cc1	.	?	-20%	23µM*	1%	3%
Cc1c(C(=O)N(Cc2ccc(N(C)C)cc2)C2CCS(=O)(=O)C2)oc2ccccc12 (stereo unspecified)	6%	?	3%	29µM*	11%	-5%
CCOc1ccc(NC(=O)Nc2nnc(CC)s2)cc1	0%	4%	-8%	9%	6%	5%
CCC1CN(C(=O)N2CCC(C(=O)N3CCN(c4cc(C)ccc4C)CC3)CC2)c2ccccc2O1 (stereo unspecified)	.	15µM*	-1%	16µM*	1%	17%
COc1ccc(CNC(=O)COC(=O)c2cc3ccccc3o2)cc1	-5%	-15%	-2%	-5%	12%	8%
